Source: PubChem (National Center for Advancing Translational Sciences (NCATS))
TDP1 inh: qHTS Assay for Inhibitors of Tyrosyl-DNA Phosphodiesterase (TDP1); Potency, µM (doses to about 130 µM), actives largely listed as inhibitors; Tyrosyl-DNA phosphodiesterase 1 (Homo sapiens), Q9NUW8; 0.28% of 350,000 active; recombinant TDP1, AlphaScreen DNA substrate cleavage; further: nearly all actives have a fitted effect of over 40% in size
Target sequence (Q9NUW8 whole entry, looked up): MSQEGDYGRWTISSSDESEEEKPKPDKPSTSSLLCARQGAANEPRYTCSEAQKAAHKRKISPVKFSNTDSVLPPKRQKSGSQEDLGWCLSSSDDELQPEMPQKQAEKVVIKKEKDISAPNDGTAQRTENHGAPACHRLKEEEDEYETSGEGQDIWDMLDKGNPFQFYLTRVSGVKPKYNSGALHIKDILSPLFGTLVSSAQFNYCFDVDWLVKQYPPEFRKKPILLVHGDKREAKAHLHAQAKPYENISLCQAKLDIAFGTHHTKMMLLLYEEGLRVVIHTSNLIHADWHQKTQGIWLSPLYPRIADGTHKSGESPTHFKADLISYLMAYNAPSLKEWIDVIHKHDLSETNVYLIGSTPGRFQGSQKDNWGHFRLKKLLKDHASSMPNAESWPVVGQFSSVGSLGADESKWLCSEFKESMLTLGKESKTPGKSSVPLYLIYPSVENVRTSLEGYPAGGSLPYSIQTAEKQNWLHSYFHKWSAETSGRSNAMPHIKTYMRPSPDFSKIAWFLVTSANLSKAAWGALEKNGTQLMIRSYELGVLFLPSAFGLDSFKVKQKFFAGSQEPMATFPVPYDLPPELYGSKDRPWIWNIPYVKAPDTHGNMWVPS
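Enzyme-compound mixtures sat 15 min at room temperature, followed by a 5 min reaction with 15 nM final substrate and 10 min with AlphaScreen beads. Recombinant human Tdp1 was used at 1 nM final.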
miR-21 act: qHTS Assay for Modulators of miRNAs and/orActivators of miR-21. Potency, µM (series often up to 38.3 µM), hits mostly activators. 340,000 tested, under 10 active. AID 2288, 2010. HeLa miR-21 FLuc reporter, luciferase, 48 h;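 further: miR-21 action dims this reporter so a rising signal means less miR-21 action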
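HeLa cells endogenously expressing miR-21, stably carrying CMV-driven firefly luciferase with a downstream miR-21 binding site, 2000 cells/well. Titrations up to approximately 40 uM, 48 hours; luciferase luminescence read.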
uPA generation: qHTS for Inhibitors of Cell Surface uPA Generation. cell surface uPA generation assay, qHTS. Potency, µM (titrated, usually from 38.3 µM), usual class: inhibitors. 0.31% of 330,000 active; active means well fitted inhibition curve with a large enough effect; inconclusive means small, poorly fitted or top-dose-only effect; inactive means no such curve, though single readings can be large or run the other way; tested in mouse RAW 264.7 cells; further: nearly all actives have a fitted effect of over 55% in size
DT40 TDP1 CPT: qHTS for Inhibitors of human tyrosyl-DNA phosphodiesterase 1 (TDP1): qHTS in cells in presence of CPT | chicken DT40 Tdp1-/-;hTDP1 cells + 20 nM CPT, ATP luminescence, 48 h | Potency, µM (series often up to 46.2 µM), hits mostly inhibitors | 12% of 420,000 active | AID 686979, 2013; further: nearly all actives have a fitted effect of over 55% in size
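Cell growth measured by CellTiter-Glo luminescence after a minimum 48 h, 37 C compound exposure with 20 nM CPT in Tdp1-knockout DT40 cells stably expressing hTDP1, seeded 400/well; qHTS titration format.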
DT40 TDP1 no CPT: qHTS for Inhibitors of human tyrosyl-DNA phosphodiesterase 1 (TDP1): qHTS in cells in absence of CPT. DT40 Tdp1-/- hTDP1 cells, no CPT, ATP luminescence, 48 h. Potency, µM (top dose mostly 46.2 µM), hits mostly inhibitors. AID 686978, 2013. 15% of 420,000 active; further: nearly all actives have a fitted effect of over 55% in size
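Stably hTDP1-transfected Tdp1-null chicken DT40 cells were treated with library compounds minus camptothecin and grown for at least 48 hr at 37 °C, after which cellular ATP was quantified by luminescence.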
Of the large screens only hits and unclear results are named; the others gave an inactive call. An excerpt weighted towards active compounds, which were near 16% of everything screened. Unless noted, the call rests on the fitted dose curve; in most records, active means well fitted curve in the direction sought with a large enough effect; inconclusive means small, poorly fitted or top-dose-only effect, or another doubt; inactive means no such curve, though single readings can be large; an effect the other way counts as inactive or inconclusive.

Cc1cc(Nc2ccc3c(c2)OCCO3)n2nc(C)nc2n1	none
CCOC(=O)C1CCN(C(=O)c2cccc(S(=O)(=O)Nc3ccc(C)cc3C)c2)CC1	DT40 TDP1 CPT inconclusive, DT40 TDP1 no CPT inconclusive
Cc1ccc(/C=C/c2onc(C)c2S(=O)(=O)N2CCC(C(=O)Nc3cccc(C#N)c3)CC2)cc1	DT40 TDP1 CPT 3.3µM, DT40 TDP1 no CPT 3.7µM (no result: uPA generation)
Cc1cc(Cl)c(OCCOCCN2CCCCC2)c(Br)c1	DT40 TDP1 no CPT inconclusive
Cc1ccc(C)n1C1CCS(=O)(=O)C1 (stereo unspecified)	DT40 TDP1 CPT inconclusive, DT40 TDP1 no CPT inconclusive
CSc1cccc(NC(=O)/C=C/c2ccco2)c1	DT40 TDP1 CPT 23.1µM, DT40 TDP1 no CPT inconclusive
C/C(=N\NC(=O)C1CC1(c1ccccc1)c1ccccc1)c1cccc([N+](=O)[O-])c1 (stereo unspecified)	DT40 TDP1 CPT inconclusive, DT40 TDP1 no CPT 7.31µM
COc1ccc(CNCc2cc3c(C(C)(C)C)nn(-c4ccccc4)c3[nH]c2=O)cc1	DT40 TDP1 CPT 26µM, DT40 TDP1 no CPT 18µM
COc1cc(S(=O)(=O)Nc2ccc(C)cc2)ccc1N=Cc1c(C)[nH]n(-c2ccccc2)c1=O	DT40 TDP1 CPT 9.2µM, DT40 TDP1 no CPT inconclusive
COc1ccc(NC2CS(=O)(=O)CC2NCc2ccco2)cc1 (stereo unspecified)	none
CN(c1ccccc1)S(=O)(=O)c1cccc(NC(=O)C2CC(=O)N(Cc3ccccc3)C2)c1 (stereo unspecified)	DT40 TDP1 CPT 16µM, DT40 TDP1 no CPT 21µM
CCOC(=O)c1[nH]c2c(c1C)C(=O)CC(c1ccc(OC)c(OC)c1)C2 (stereo unspecified)	none
CCN(C(=O)CSc1nnc2ccccn12)c1c(N)n(Cc2ccccc2)c(=O)[nH]c1=O	none
CCCc1ccc(C(C)NC(=O)c2cnccn2)cc1 (stereo unspecified)	DT40 TDP1 CPT inconclusive, DT40 TDP1 no CPT 23.1µM
Cc1ccc(C(=O)NCc2ccncc2)cc1S(=O)(=O)N1CCOCC1	none
COc1ccc(N2C(=O)C3ON(C4SC(=S)N(C)C4(C)C)C(c4ccc([N+](=O)[O-])cc4)C3C2=O)cc1 (stereo unspecified)	none
Cc1cc(C)cc(NC(=O)N2C3CCCC2CC(NC(=O)C2CC2)C3)c1 (stereo unspecified)	none (no result: TDP1 inh)
O=C(NCCc1c[nH]c2ccccc12)c1cccc(S(=O)(=O)Nc2ccccc2Cl)c1	DT40 TDP1 no CPT inconclusive
Cc1coc2c(C)c3oc(=O)c(CCC(=O)N4C[C@H]5C[C@@H](C4)c4cccc(=O)n4C5)c(C)c3cc12	DT40 TDP1 CPT inconclusive, DT40 TDP1 no CPT inconclusive (no result: TDP1 inh)
Cn1c(=O)c2cc(NC(=O)NCc3ccc(F)cc3)ccc2n1C	none (no result: TDP1 inh, miR-21 act, uPA generation)
CC(C)NC(=S)NC(=O)/C=C/c1ccc(F)cc1	DT40 TDP1 CPT 21µM, DT40 TDP1 no CPT 15µM
CNc1nc2ccccc2n1/N=C/c1cccc(OC)c1OC	DT40 TDP1 CPT inconclusive, DT40 TDP1 no CPT 20.6µM (no result: uPA generation)
O=C(CNC(=O)c1nc[nH]c1C(=O)N1CCc2ccccc2C1)OCc1ccccc1	DT40 TDP1 CPT inconclusive (no result: TDP1 inh)
Cc1cc(C)cc(N=Cc2[nH]c3ccc(Br)c(Cl)c3c2O)c1	DT40 TDP1 CPT 16.4µM, DT40 TDP1 no CPT inconclusive
CC(C)(C)OC(=O)N1CCN(C(=O)c2[nH]cnc2C(=O)Nc2ccon2)CC1	none (no result: miR-21 act)
CSCCC(NS(=O)(=O)c1ccc2c(c1)OCCO2)C(=O)N(C)Cc1ccc(C)cc1 (stereo unspecified)	DT40 TDP1 CPT inconclusive, DT40 TDP1 no CPT 14.6µM
O=C(Nc1ncccn1)c1ccc([N+](=O)[O-])o1	DT40 TDP1 CPT inconclusive, DT40 TDP1 no CPT inconclusive
COc1cc(CCC(=O)Nc2ccc(Cl)c(C(F)(F)F)c2)cc(OC)c1OC	DT40 TDP1 CPT 18µM, DT40 TDP1 no CPT 8.2µM
O=C(NCCCCc1ccccc1)NC[C@@H]1CC[C@@H](Cc2ccc(-c3ccccc3)cc2)O1	DT40 TDP1 CPT 16µM, DT40 TDP1 no CPT 15µM (no result: miR-21 act)
O=C1NC[C@H](Cc2ccccc2)N(C[C@@H]2CCCN2C[C@H](Cc2ccc(O)cc2)N2C[C@H](Cc3ccc(O)cc3)N(CCc3ccccc3)C(=O)C2=O)C1=O	none (no result: TDP1 inh, miR-21 act, uPA generation)
Cc1ccc(S(=O)(=O)N(C)c2ccc(OCC(=O)Nc3ccc(C(=O)N(C)C)cc3)cc2)cc1C	DT40 TDP1 CPT inconclusive, DT40 TDP1 no CPT 18µM (no result: miR-21 act)
